# Measured values published in PubChem BioAssay AID938 (National Center for Advancing Translational Sciences (NCATS), 2007).
# The campaign covered roughly 73,000 compounds. About 1,800 (2.5%) were called active. Entries that show only a call come without a potency. Roughly 13% stayed inconclusive and do not appear here. The sample as a whole holds a higher share of actives than the screen did. Unmarked numbers belong to inactive results. Calls come from the whole dose curve; as a rule, active = well fitted activation curve with a large enough effect; inconclusive = small, poorly fitted or top-dose-only effect; inactive = no such curve, though single readings can be large or run the other way.
# Experiment: qHTS Assay for Agonists of the Thyroid Stimulating Hormone Receptor: Activators of Intracellular cAMP Concentrations in Parental HEK 293; note: nearly all actives have a fitted effect of over 55% in size
# Conditions: parental HEK293 CNG cAMP sensor, membrane potential fluorescence; series mostly up to 57.1 µM
# Summary of the method: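 Parental HEK 293 cells stably expressing a cAMP-gated CNG channel were loaded with membrane potential dye containing 100 uM RO 20-1724 for 60 min. Compound added for 30 min; depolarization read as fluorescence intensity at 590 nm.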
# Potency is the fitted concentration of half-maximal effect.
Structure (SMILES),Potency,activation
Cc1cc(/C=N/n2cnnc2)c(C)n1-c1ccc2ncccc2c1,3.98 µM (active),
COCCn1c(C)cc(C(=O)CSc2ncnc3sc4c(c23)CCC4)c1C,inactive,
COC(=O)c1ccc(NC(=O)c2ccco2)cc1,inactive,
O=C(NCc1ccco1)c1nc(-c2ccccc2)n(-c2ccccc2)n1,inactive,
CC(C)[C@H](CO)Nc1nc(Nc2cc(N)cc(Cl)c2)c2ncn(C(C)C)c2n1,inactive,
CCCn1c(-c2ccc(F)cc2)nc2c(NCC3CCCN3CC)nc(C)nc21 (stereo not given),15.8 µM (active),
CN1CCC2(CC1)CCN(S(=O)(=O)c1ccccc1)CC2,3.98 µM (active),
CCc1ccc(-c2nnn(Cc3nn[nH]n3)n2)cc1,inactive,
Cc1nc2cnc(N3CCN(C)CC3)nc2n(C[C@H]2CCCO2)c1=O,inactive,
COc1ccc(C(=O)NC(=O)CSc2nnc(-c3ccco3)n2-c2ccccc2)cc1,inactive,
COC(=O)c1c(NC(=O)CSc2nc3c(c(=O)n(C)c(=O)n3C)n2C(C)C)sc(C)c1C,inactive,
COc1ccc(CCNC(=O)CSc2nc(C)nc3c2oc2ccccc23)cc1OC,inactive,
CC(C)C(c1nnnn1Cc1ccccc1)N1CCC(C(N)=O)CC1 (stereo not given),inactive,
c1ccc(CSc2nnc(-c3ccco3)c(-c3ccco3)n2)cc1,inactive,
Cc1ccc(C(=O)NC2CC(C)(C)NC(C)(C)C2)c(C)c1,inactive,
CCOC(=O)N/N=C1/C[C@@H](O)[C@@H](O)[C@@H]2[C@@H]3C(=O)N(CC)C(=O)[C@H]3CC[C@H]12,,2.56% [at 11.4 µM]
N[C@H](C(=O)O)c1ccc(C(=O)O)c(O)c1,inactive,
CCOc1ccc2nc(NCCNS(=O)(=O)c3ccccc3)c(C#N)cc2c1,inactive,
COC(=O)C1C(=O)c2c([nH]c(C(=O)OCCSC)c2C)CC1C (stereo not given),inactive,
COc1ccc(CCn2nnnc2C(c2ccccc2)N2CCN(C)CC2)cc1OC (stereo not given),inactive,
CSc1nnc(CNC(=O)c2ccccc2)n1-c1ccc(F)cc1,inactive,
Cc1cc(C)c2[nH]c(=O)c(C(c3nnnn3Cc3ccc4c(c3)OCO4)N3CCCC3)cc2c1 (stereo not given),inactive,

Structure (SMILES),Potency,activation
Cc1ccc(-c2nc(CS(=O)CC(=O)N3CCN(c4ncccn4)CC3)c(C)o2)cc1 (stereo not given),inactive,
N#Cc1nc(COc2ccc(Cl)cc2)oc1N1CCCC1,15.8 µM (active),
Cc1ccc(OCc2nc(C#N)c(N3CCCC3)o2)cc1,20 µM (active),
C1CCC2OC2C1 (stereo not given),inactive,
COc1ccccc1CNc1ncncc1-c1cccnc1,inactive,
O=C(CN1CCN(c2ccccc2F)CC1)c1ccc2c(c1)OCO2,inactive,
S=c1c2[nH]cnc2ncn1CCSc1ncnc2nc[nH]c12,,-1.69% [at 11.4 µM]
COc1ccc(N2C(=O)CCC(C(=O)N(C)C3CCCCC3)C2c2ccc(OC)c(OC)c2)cc1 (stereo not given),inactive,
COc1ccc(C2C(C#N)=C(N)Oc3n[nH]c(C)c32)cc1CN1CCN(c2ccc(F)cc2)CC1 (stereo not given),inactive,
COc1cccc(C(=O)Nc2c3c(nn2-c2cccc(C)c2C)CS(=O)(=O)C3)c1OC,inactive,
COc1ccc(C2C3=C(OC(C)=O)c4ccccc4C3=Nc3c2c(=O)n(C)c(=O)n3C)cc1 (stereo not given),10 µM (active),
COc1ccccc1-c1nc(NCCNC(C)=O)c2ccccc2n1,inactive,
CO[C@H]1COC(=O)CCC[C@@H](C)[C@H](OC)COC(=O)[C@@H](C)NC(=O)C/C=C\[C@@H]1C,,4.76% [at 11.4 µM]
CC(C)CO/N=C1/C[C@@H](O)[C@@H](O)[C@@H]2[C@@H]3C(=O)N(C[C@@H]4CCCO4)C(=O)[C@H]3CC[C@@H]12,,4.27% [at 11.4 µM]
Cc1cc(C)c(C#N)c(SCc2ccccc2C(=O)O)n1,inactive,
Cc1ccccc1NC(=O)CNc1ccccc1N1CCCCC1,inactive,
COc1cccc([C@H](O)Cn2cc(-c3ccc(CON=C(C)C)cc3)nn2)c1,,14.1% [at 11.4 µM]
CNc1cc(-c2c(C)noc2C)ncn1,3.98 µM (active),
CCCC(=O)Nc1ccccc1N1CCN(C(=O)c2ccccc2)CC1,15.8 µM (active),
O=C(Nc1nnc(CCc2ccccc2)s1)C1CCCO1 (stereo not given),inactive,
O=NO,inactive,
COc1cc2c(cc1OC)C(c1ccc(C)o1)CC(=O)N2 (stereo not given),inactive,

Structure (SMILES),Potency,activation
CCC[C@@H]1C[C@@]1(CCC)[C@@H](NC(=O)c1ccccc1)c1ccc(C(=O)OC)cc1,7.94 µM (active),
COc1ccc(-c2nc(CS(=O)CC(=O)N3CCc4ccccc4C3)c(C)o2)cc1 (stereo not given),inactive,
CO[C@H]1COC(=O)[C@H](Cc2ccccc2)NC(=O)C/C=C\[C@@H](C)[C@H](OC)COC(=O)C/C=C\[C@@H]1C,,25.1% [at 11.4 µM]
O=C(Nc1cccc(NC(=O)N2CCN(c3ccccc3)CC2)c1)N1CCN(c2ccccc2)CC1,inactive,
Nc1nonc1C(=O)NCCc1ccccc1,inactive,
O=C(c1csnn1)N1CCC[C@@]2(CCN(Cc3nccs3)C2)C1,3.98 µM (active),
CCN(CC)C(=O)CCC(=O)Nc1ccc(C(=O)OC)cc1,inactive,
COC(=O)C1(C)C=CCN1C(=O)c1ccccc1 (stereo not given),inactive,
COC(=O)[C@H](C)[C@H]1C[C@]1(C)[C@H](NC(=O)OCc1ccccc1)c1ccccc1,2 µM (active),
Cn1cccc1C(=O)N1CCC[C@@]2(CCN(Cc3nccs3)C2)C1,inactive,
CCc1nc(Nc2ccc3nccnc3c2)c2oc3ccccc3c2n1,inactive,
CCCn1c(C(O)c2cc(OC)ccc2OC)nc2ccccc21 (stereo not given),inactive,
Cc1c2c(nc3ccccc13)-c1cccc(=O)n1C2,inactive,
COc1ccc(CN2CC(C(=O)NCCN3CCN(c4ccccc4F)CC3)CC2=O)cc1 (stereo not given),inactive,
O=C(NC(=O)c1ccc(Cl)c(Cl)c1)OC1CCS(=O)(=O)C1 (stereo not given),inactive,
COc1ccc(NS(=O)(=O)c2ccc(NC(=O)C(C)(C(F)(F)F)C(F)(F)F)cc2)nn1,inactive,
CC1(C)S[C@@H]2[C@@H](NC(=O)[C@@H](N)c3ccccc3)C(=O)N2[C@H]1C(=O)O,inactive,
COC(=O)c1ccc(COC(=O)c2c(C)nn(Cc3ccccc3Cl)c2Cl)o1,15.8 µM (active),
CCOC(=O)c1[nH]c2c(c1C)C(=O)CC(c1ccc(N(C)C)cc1)C2 (stereo not given),inactive,
Cc1noc(C)c1-c1nc(Nc2ccccc2)c2ccccc2n1,inactive,
O=C(c1cnccn1)N1CCC2(CCN(Cc3cc(C(F)(F)F)cc(C(F)(F)F)c3)CC2)CC1,inactive,
